TDP43 rescue: rescues yeast growth from TDP-43 toxicity | TDP-43 expressing yeast growth rescue, BacTiter-Glo, 24 h | Potency, µM (highest dose often 46.1 µM), for the others: top-dose growth rescue (activation), usual class: activators | 410,000 tested, 1.8% active | AID 652104; further: % of control where 0% means no effect; nearly all actives have a fitted effect of over 50% in size
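Luminescence from BacTiter-Glo reports growth of TDP-43-expressing yeast after 24 hr at 30 deg C with compound. Cells were raffinose-pregrown to mid-log, then seeded in galactose medium at OD600=0.02.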
Abeta yeast res: restores growth of yeast expressing A-beta42 peptide; yeast expressing A-beta42, growth rescue, OD600, 48 h; response scale: 0% DMSO, 100% iron-clioquinol control; Potency, µM (titrated, usually from 46.1 µM), most hits filed as activators; 410,000 tested, 0.063% active; AID 1347071; further: nearly all actives have a fitted effect of over 55% in size
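Yeast growth medium received pinned compounds, then yeast cells expressing toxic A-beta were added; plates incubated at 30 C for 48 hr. Growth read as absorbance at 600 nm, normalized to DMSO and equimolar FeCl3 plus clioquinol controls.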
aSyn yeast inh: inhibitors of alpha-synuclein toxicity in yeast; Yeast expressing alpha-synuclein, growth rescue, BacTiter-Glo, 24 h; Potency, µM (titrated, usually from 46.1 µM), for the others: top-dose growth rescue (activation), usual class: activators; 370,000 tested, 0.14% active; AID 652106; further: % of control where 0% means no effect; nearly all actives have a fitted effect of over 65% in size
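Galactose-induced alpha-syn yeast (OD600=0.02, raffinose-pregrown) + pinned cpd, 24 hr, 30 deg C; growth by BacTiter-Glo luminescence. Growth restoration scores as activation.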
FUS yeast rescue: suppressors of FUS proteinopathy in yeast; S. cerevisiae FUS-expressing, growth rescue, OD600, 24 h; 390,000 tested, 0.24% active; Potency, µM (series often up to 76.6 µM), actives largely listed as activators; AID 1347120;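 further: plate controls were DMSO vehicle for no effect and reference control for full effect; nearly all actives have a fitted effect of over 55% in size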
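Read-out: OD at 600 nm after 24hr at 30C, reporting rescue of FUS-induced yeast toxicity. Cells at OD 0.005 in galactose (2%) minimal medium; compounds tested in a dilution series; CP55940 titration from 92uM final as control.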
Active calls of the source: *; i = inactive; ? = inconclusive; . = no result given. A selection: hits, their analogues and other compounds. The true share with any hit is near 2.2%. The call rests on the fitted dose curve; in most records, active means well fitted curve in the direction sought with a large enough effect; inconclusive means small, poorly fitted or top-dose-only effect, or another doubt; inactive means no such curve, though single readings can be large; an effect the other way counts as inactive or inconclusive. Potency means the concentration at half of the fitted maximal effect.

SMILES	TDP43 rescue	Abeta yeast res	aSyn yeast inh	FUS yeast rescue
CCCCn1nnnc1C(c1cccc2ccccc12)N1CCC2(CC1)C(=O)NCN2c1ccccc1 (stereo not given)	-8.5%	i	12.2%	10µM*
Cc1c(Cl)ccc2sc(N3CCN(C(=O)CCS(=O)(=O)c4ccc(F)cc4)CC3)nc12	17.8µM*	i	.	?
O=C1NCN(c2ccccc2)C12CCN(C(c1ccnc3ccccc13)c1nnnn1Cc1ccccc1)CC2 (stereo not given)	6.0%	i	-0.4%	i
Cn1cccc1C(=O)OCC(=O)NCCc1ccc(S(N)(=O)=O)cc1	-31.4%	i	-2.9%	.
O=C1NCN(c2ccccc2)C12CCN(C(c1cccc3ccccc13)c1nnnn1Cc1ccccc1)CC2 (stereo not given)	15.0%	i	2.4%	?

Screening results deposited in PubChem BioAssay by National Center for Advancing Translational Sciences (NCATS).
